Source: PubChem BioAssay
Compounds with a hit are over-represented: about 5.1% of the library has one in this group of screens.
Tau fluor counter: counter-screen for tau fibril formation inhibitors. tau K18 P301L Alexa594 fluorescence, heparin fibrillization. Potency, µM (top dose mostly 57.7 µM), without a hit: at the highest dose activity change, negative = decrease. hit rate 0.93% among 280,000; further: potency means the concentration at half of the fitted maximal effect; nearly all actives have a fitted effect of over 55% in size
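Human tau K18 P301L (15 uM unlabeled, 0.24 uM Alexa 594-labeled) in 100 mM sodium acetate pH 7 with 20 uM heparin, 6 hr at 37 C. ThT 30 uM added, 1 hr ambient; Alexa 594 FP and total fluorescence read at 555/632 nm.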
KDM4E inh: inhibitors of human JMJD2E histone demethylase; Potency, µM (highest dose often 57.1 µM), inactives show at the top dose activity change, negative = inhibition, usual class: inhibitors; hit rate 1.6% among 230,000; B2RXH2; JMJD2E catalytic domain, FDH-coupled NADH fluorescence (FDH is formaldehyde dehydrogenase);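 further: potency means the concentration at half of the fitted maximal effect; 0% = wells with enzyme and -100% = buffer wells without enzyme; nearly all actives have a fitted effect of over 50% in size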
Target sequence (B2RXH2 1-337 limits assumed): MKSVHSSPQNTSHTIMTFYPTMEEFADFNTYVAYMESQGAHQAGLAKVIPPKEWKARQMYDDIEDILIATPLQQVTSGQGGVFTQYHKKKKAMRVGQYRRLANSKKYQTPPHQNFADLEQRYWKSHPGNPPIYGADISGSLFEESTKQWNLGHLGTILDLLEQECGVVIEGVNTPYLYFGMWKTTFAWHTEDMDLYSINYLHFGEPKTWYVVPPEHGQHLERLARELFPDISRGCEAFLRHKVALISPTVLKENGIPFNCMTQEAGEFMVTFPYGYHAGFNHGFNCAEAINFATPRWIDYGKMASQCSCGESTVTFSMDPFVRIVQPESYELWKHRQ
NPSR antag: antagonists of human neuropeptide S receptor cAMP signaling | CHO-NPSR cells, cAMP TR-FRET, antagonist mode | Potency, µM (series often up to 38.3 µM), without a hit: top-dose activity change, negative = inhibition, most hits filed as inhibitors | hit rate 1% among 220,000 | Q6W5P4; further: potency means the concentration at half of the fitted maximal effect; nearly all actives have a fitted effect of over 50% in size
PNC assembly inh: perinucleolar compartment assembly inhibition | PC3M PTB-GFP, PNC prevalence imaging, 16 h; hits give low values | activity change (PNC), negative = inhibition, % at 10 µM | hit rate 3.1% among 140,000;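 active means readout at or below -70, meaning at least 70% loss of cells showing the perinucleolar compartment, a nuclear body marking cancer cells; inconclusive means readout between -30 and a set limit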;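 further: plate controls were DMSO wells for no effect and camptothecin positive control wells for full effect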
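PC3M cells stably expressing PTB-GFP, 750–1000 cells/well, treated 16 h at 37 °C with compound (23 nl of library stock), in duplicate. After paraformaldehyde fixation and Hoechst stain, imaged at 20x; PNC prevalence scored by image analysis.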
Tau fibril FP: tau fibrillization inhibition (FP). P10636. Potency, µM (series often up to 57.7 µM), without a hit: at the top dose activity, negative = inhibition, actives largely listed as inhibitors. hit rate 0.39% among 280,000. K18 P301L tau heparin fibrillization, Alexa594 FP, 6 h. AID 1468; further: potency means the concentration at half of the fitted maximal effect; nearly all actives have a fitted effect of over 55% in size
Target sequence (P10636 561-689 P618L limits assumed): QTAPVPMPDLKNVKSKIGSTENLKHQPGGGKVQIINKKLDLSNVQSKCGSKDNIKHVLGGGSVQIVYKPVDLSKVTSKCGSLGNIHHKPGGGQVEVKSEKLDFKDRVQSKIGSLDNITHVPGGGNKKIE
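Human tau K18 […] P301L fragment, 15 uM unlabeled plus 0.24 uM Alexa 594-labeled tau (final), with compound and 20 uM heparin in 100 mM sodium acetate pH 7; 6 hr at 37 C, then Alexa 594 FP read.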
Tau ThT inhib: tau fibrillization inhibition (ThT binding). recombinant tau K18 P301L (four-repeat tau fragment), heparin-induced fibrillization, ThT fluorescence. Potency, µM (doses to about 57.4 µM), without a hit: top-dose activity, negative = inhibition, actives largely listed as inhibitors. P10636. hit rate 2.1% among 270,000; further: potency means the concentration at half of the fitted maximal effect; nearly all actives have a fitted effect of over 55% in size
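Heparin-induced fibrillization of the P301L-mutant K18 repeat-domain fragment of human tau was followed by ThT binding in quantitative high-throughput format.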
Starred values were filed as active, the others as inactive; ? = inconclusive; . = not tested or not shown; [ ] = remark or other dose. Unless noted, the call rests on the fitted dose curve; in most records, active means well fitted curve in the direction sought with a large enough effect; inconclusive means small, poorly fitted or top-dose-only effect, or another doubt; inactive means no such curve, though single readings can be large; an effect the other way counts as inactive or inconclusive. Unless noted, on the % scale 0 is the no-effect control and ±100 the full control effect.

SMILES | Tau fluor counter | KDM4E inh | NPSR antag | PNC assembly inh | Tau fibril FP | Tau ThT inhib
N/C(=C\C(=O)c1cc(Cl)ccc1O)C(Cl)(Cl)Cl | -25% | -2% | -8%[7.67 µM] | . | ? | 18µM*
O=C1c2oc3ccccc3c(=O)c2C(c2cccc(O)c2)N1Cc1ccc(F)cc1 (stereo unspecified) | ? | . | . | . | ? | -4%
O=C1CCCC2=C1C(c1ccc(Cl)cc1)C1C(=O)c3ccccc3C1=N2 (stereo unspecified) | 22µM*[quencher] | 3% | ? | 8 | 14% | 16µM*
CN1/C(=C\C(=O)Nc2ccc(Cl)cc2)C(C)(C)c2ccccc21 | 13µM*[quencher] | -13% | -22% | ? | 10% | ?
O=C(Nc1ccc(Cl)c(Cl)c1)Nc1nc(-c2ccccc2)cs1 | ? | -4% | -27% | -5 | 18µM* | 12%
O=C(Nc1ccccc1)c1cccc(S(=O)(=O)Nc2cccc(F)c2)c1 | ? | . | . | . | ? | 1%
Cc1ccccc1NS(=O)(=O)c1ccc(F)cc1 | -6% | 6% | -8%[46.1 µM] | -97* | -4% | -6%
CC(Oc1ccc(F)cc1)C(=O)N1CCC(c2nc3ccccc3s2)CC1 (stereo unspecified) | -3% | . | . | . | 7% | -5%
COc1ccc(/C=C2\SC(=S)N(NC(=O)c3ccncc3)C2=O)cc1OC | -5% | -2% | -20% | . | 2% | ?
CCC1CSC(Nc2ccc(C(=O)/C=C/c3ccc(Br)cc3)cc2)=N1 (stereo unspecified) | 4% | 10% | -59% | -103* | -4% | 6%
CCOC(=O)C1=C(N)OC2=C(C(=O)CCC2)C1c1ccc(C)s1 (stereo unspecified) | -4% | 2% | -10%[46.1 µM] | -107* | 3% | -10%
O=C1c2ccccc2C(=O)C12OC2c1ccc(Cl)cc1 (stereo unspecified) | -20% | ? | ? | 40 | ? | 3.2µM*
Cc1ccc(N=N/C(=C\O)C(=O)c2ccc(Cl)cc2)cc1 | -20% | 0% | 7.9µM* | . | 0% | 28µM*
Cc1cc(C)nc(NS(=O)(=O)c2ccc(N)cc2)n1 | -3% | 5% | 1% | 4 | 7% | -4%
O=C(N/N=C/c1ccc(O)c([N+](=O)[O-])c1)C1CC1(c1ccccc1)c1ccccc1 (stereo unspecified) | ? | ? | ? | . | 7% | 14µM*
O=C(NCCn1cc(SCc2ccc(Cl)cc2)c2ccccc21)c1cccs1 | 8.9µM*[quencher] | . | . | . | -19% | ?
Cc1csc2nc(-c3ccc(NS(=O)(=O)c4cccc(F)c4)cc3)cn12 | ? | . | . | . | ? | -15%
COC(=O)c1c(-c2cccs2)csc1NC(=O)COc1ccc(C(C)C)cc1 | -17% | . | . | . | ? | 28µM*
Cn1cccc1C(=O)NC(=O)CSc1cccc[n+]1[O-] | -13% | -5% | 4%[46.1 µM] | -95* | -3% | ?
CCOc1ccccc1NC(=O)CN(CCc1ccccc1)S(=O)(=O)c1ccc(C)cc1 | -10% | . | . | . | 7% | 3%
O=C(O)c1ccc(N/N=C/c2ccc(OC(=O)c3cccc(Cl)c3)cc2)cc1 | ? | ? | -18% | . | ? | 13µM*
CCCn1nnc(NC(=O)c2cc(Br)cc(Br)c2OC)n1 | -6% | 1% | -3%[46.1 µM] | -119* | 0% | -6%
NC[C@@H]1O[C@H](c2ccccc2)Cc2c1ccc(O)c2O | -19% | 16µM* | . | . | -8% | ?
N#CC1=C2SCC(O)(c3ccccc3)N2C(=O)CC1c1cccs1 (stereo unspecified) | -11% | 9% | -9%[46.1 µM] | -89* | 1% | 2%
CC(C)Oc1ccccc1C1CC(=O)Nc2cc3c(cc21)OCCO3 (stereo unspecified) | -9% | 2% | ? | -97* | -5% | -13%
SMILES | Tau fluor counter | KDM4E inh | NPSR antag | PNC assembly inh | Tau fibril FP | Tau ThT inhib
Cc1cc(C)c2c(c1)[C@@H]1C=CC[C@@H]1[C@H](c1ccc(S(=O)(=O)N3CCOCC3)cc1)N2 | -1% | ? | -27% | -81* | 0% | -14%
O=C(CSc1nccn1C1CCCC1)Nc1ccccc1 | 17% | . | . | . | 6% | 18%
O=C(Nc1ccc(Cl)cc1F)c1ccccc1Br | -13% | 5% | -2% | -81* | 3% | -12%
Cc1oc(-c2cccc(Br)c2)nc1Cn1c(SCc2cccc(F)c2)nc2cccnc21 | -10% | . | . | . | 11% | -12%
CCN1C(=O)/C(=c2\o/c(=C3\C=Cc4ccccc4N3CC)c(=O)n2CC)SC1=S | -8% | 14% | -2%[46.1 µM] | 23 | 5% | ?
CC(C)(C)OC(=O)N1CCC(c2c(C(=O)NCCN3CCc4ccccc4C3)cnn2-c2ccc(F)cc2)CC1 | -16% | . | . | . | 5% | ?
CCOc1ccc2nc(NC(=O)c3cccnc3)sc2c1 | -5% | 1% | 8% | -108* | 2% | ?
O=C(/C(=C/O)N=Nc1ccccc1)c1ccc(Cl)cc1 | -25% | -1% | ? | . | -8% | ?
Cn1cc(-c2cc3n(n2)CCC(=O)N3CCCC(=O)Nc2ccccc2Cl)c2ccccc21 | -21% | . | . | . | -1% | ?
COCCn1c(SCC(=O)Nc2ccccc2C)nc2c(oc3ccccc32)c1=O | -4% | -11% | 7% | 4 | -4% | -7%
CN1CCS/C1=C/C=C1\SC(=S)N(CC(=O)O)C1=O | -20% | 2% | 29% | . | -6% | 16µM*
Cc1ccc(Cl)cc1Nc1nc2ccccc2n2c(C)nnc12 | -27% | . | . | . | -9% | -6%
CCOC(=O)c1ccc(CN(Cc2ccccc2)S(=O)(=O)c2ccc(C)cc2)cc1 | -2% | . | . | . | -3% | 10%
CCCNC(=O)CSc1nc(-c2cccs2)cc(C(F)(F)F)n1 | -4% | ? | -11%[46.1 µM] | -26 | 7% | -9%
CCOC(=O)c1cnc(SC2CC(=O)N(c3ccccc3)C2=O)nc1N (stereo unspecified) | -8% | 0% | -10%[46.1 µM] | ? | -6% | -19%
CN1CCN(C2=C(Cl)C(=O)N(c3cccc(Cl)c3)C2=O)CC1 | ? | -3% | -4%[46.1 µM] | 30 | ? | 22µM*
COc1ccc2c(c1)cc1c(=O)n(CC(=O)NC(C)C)nc(C)n12 | -1% | . | . | . | 3% | 2%
COc1cc(C(=O)NCc2nc(-c3ccc(Cl)cc3)no2)cc(OC)c1OC | -20% | . | . | . | -10% | -6%
